Consider 25 compounds from PubChem BioAssay AID651724 (National Center for Advancing Translational Sciences (NCATS), 2012).

SMILES strings stand for the structures. About 1,700 (0.5%) of roughly 340,000 compounds were called active. Roughly 2% stayed inconclusive and do not appear here. No stated cut-off is given here; in the data, active means activity change below about -65%; inconclusive means mostly about -30% to -63%; inactive means weaker than that. Many of the other results were omitted from the sample, so actives are more common in it than they were.
On the % scale 0 is the no-effect control and ±100 the full control effect.

This test deals with CtBP / adenovirus E1A interaction (AlphaScreen). Briefly: qHTS Assay for Inhibitors of the CtBP/E1A Interaction. As to conditions: AlphaScreen GST-E1A/His-CtBP binding, 1536-well; active compounds read low. Summed up:
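GST-E1A and His-tagged CtBP (125 nM each as 5X stock) were preincubated with pin-transferred compound for 2 h at 37 °C in the dark, then glutathione donor and nickel acceptor beads were added for 1 h before AlphaScreen reading.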
`COc1cccc(/C=N/Nc2ccc(S(=O)(=O)Nc3ccccc3C(=O)O)cc2[N+](=O)[O-])c1O`: the activity change was -15.4% (inactive).

Consider `C/C(=N\NC(=O)c1ccoc1C)c1ccccc1O`, for which the activity change is -25.9% (inactive).

Turning to `Cc1cc(C)nc(N/N=C/c2c(CO)cnc(C)c2O)n1`, the activity change is -85.2% (active).

For `O=C(Nc1ccc2c(c1)OCCO2)C(C1CC1)N1CCC(Cc2ccccc2)CC1` (stereo not given), the activity change was -10.3% (inactive).

Regarding `OCc1ccc(OCCCOc2cccc3cccnc23)cc1`, the activity change was -7.66% (inactive).

For the compound `Oc1c(C(c2ccccn2)N2CCOCC2)ccc2cccnc12` (stereo not given), the activity change is -81.3% (active).

`CCOC(=O)c1cc(-c2sc(NC(=O)c3ccccc3)nc2C)n(-c2ccc(Br)cc2)n1`: the activity change was 0% (inactive).

In the case of `O=c1nc2s/c(=C\c3ccco3)c(=O)n2nc1Cc1ccccc1`, the activity change was -81.2% (active).

Take `Cc1ccc(NC(=O)/C(=C/c2ccc([N+](=O)[O-])cc2)NC(=O)c2ccccc2)cc1`: the activity change was 4.11% (inactive).

Regarding `CN1OC[C@@H]2CN(S(=O)(=O)c3cccc(C(F)(F)F)c3)[C@H](c3ccc(-c4cc5ccccc5o4)cc3)C[C@@H]21`, the activity change is -21.8% (inactive).

`CCOc1cccc(/C=N/NC(=S)NCCN2CCOCC2)c1O`: the activity change is -80.7% (active).

With `CC(C)(C)OC(=O)NCCCCCNC(=O)c1nc[nH]c1C(=O)NCc1ccccc1`, the activity change was 4.97% (inactive).

Regarding `Cc1ccccc1C#CC1=CC(=O)CC(C)(C)C1`, the activity change is 5.53% (inactive).

As for `Oc1ccc2ccccc2c1N=Nc1nccs1`, the activity change was -93.9% (active).

Take `COc1cccc(OCc2cc(/C=N/NC(=O)c3nc(Cl)c(Cl)c(N)c3Cl)ccc2OC)c1`: the activity change is 7.69% (inactive).

In the case of `O=S(=O)(c1cccc(C(F)(F)F)c1)N1c2ccccc2-n2cccc2C1c1cccnc1` (stereo not given), the activity change was 1.4% (inactive).

In the case of `COc1cc(C(=O)CCc2ccc3c(c2)OCO3)cc(OC)c1OC`, the activity change was 2.78% (inactive).

Regarding `CC(C)N=C1CCCC1C(=S)SSC(=S)C1CCCC1=NC(C)C` (stereo not given), the activity change is -5.04% (inactive).

With `C[C@@H]1CN([C@H](C)CO)C(=O)c2cc(Br)cnc2O[C@@H]1CN(C)Cc1cncnc1`, the activity change was -16.6% (inactive).

Regarding `O=C(OCC(=O)N1CCCCCC1)c1ccc(Cl)nc1`, the activity change was -1.48% (inactive).

`O=C(Cn1ncc2c3ccccc3n(Cc3ccccc3)c2c1=O)NCc1ccccn1`: the activity change was -0.706% (inactive).

In the case of `CCOc1cc2ccccc2cc1C(=O)Nc1ccccn1`, the activity change was -7.02% (inactive).

As to `CCCCOCCCNC(=O)C[C@@H]1C[C@@]2(C(=O)OC)CCCCC=C2N(CCC2=CCCCC2)C1=O`, the activity change was -1.56% (inactive).

On to `CC1(C(=O)NS(=O)(=O)c2ccccc2)CCN1C(=O)Cc1ccc(-c2ccccc2)cc1` (stereo not given), for which the activity change is 1.02% (inactive).

As for `COc1ccc(C(=O)NCC(=O)N/N=C/c2cccnc2)cc1`, the activity change is 11.7% (inactive).
